Experimental findings from ChEMBL document CHEMBL4513146, “CO-ADD screening of Karazin Kharkiv National University (Ukraine) compounds” are described below.

One test relates to Staphylococcus aureus. The settings on record: Concentration 32 ug.mL-1;; ASSAY_TEST Inhibition of Bacterial Growth; detection method Absorption (OD600); MEDIA CAMHB; plate type 384well; NBS; CORNING #3640; time 18 hr.
The next test deals with Escherichia coli. The following applies: Concentration 32 ug.mL-1;; ASSAY_TEST Inhibition of Bacterial Growth; detection method Absorption (OD600); MEDIA CAMHB; plate type 384well; NBS; CORNING #3640; time 18 hr.

Measured potencies and affinities stand elsewhere.

Broadly, the Inhibition is the drop in the measured response relative to a control, in per cent. `Cn1c(=O)c2sccc2n2c(=O)n(CCOc3ccccc3)nc12`: the Inhibition is listed as -2.74% in the test on Staphylococcus aureus and -12.23% in the test with Escherichia coli.
In the case of `COc1cccc(-n2ccn3c(SC(C)C(=O)c4ccc(C)c(C)c4)nnc3c2=O)c1` (centres undefined), the figures for the Inhibition with Staphylococcus aureus and with Escherichia coli were 13.98% and 1.22%, respectively.
For `COc1ccccc1NC(=O)Cn1nc2c(SCc3ccc(Cl)cc3)nccn2c1=O` the same measures were 2.82% and -8%.
Take `Cc1cc2nn(CC(=O)Nc3ccccc3F)c(=O)n2c(Nc2ccc(F)c(C)c2)n1`: the Inhibition in the test on Staphylococcus aureus is given as 11.73%; in the test with Escherichia coli it was -0.72%.
In the case of `CCc1ccccc1NC(=O)Cn1nc2c(Sc3ccccc3CC)nccn2c1=O`, the Inhibition in the test on Staphylococcus aureus was 13.37%; with Escherichia coli, -2.13%.
Consider `NC(=O)C1CCN(C(=O)CCc2nnc3c(N4CCCCC4)nc4ccccc4n23)CC1`, for which the Inhibition in the test on Staphylococcus aureus is 14.39%; in the test on Escherichia coli, 0.84%.
For `CCc1ccc(N(Cc2ccccc2)S(=O)(=O)c2cccn3c(CC)nnc23)cc1` the same measures were 13.69% and -0.95%.
For `CC(C)c1nnc2c(=O)n(CC(=O)Nc3cccc(C#N)c3)c3ccccc3n12` the same measures were 14.89% and 2.48%.
Regarding `COc1cccc(-n2ccn3c(SCC(=O)Nc4ccc(OC)c(OC)c4)nnc3c2=O)c1`, the Inhibition in the test on Staphylococcus aureus is 14.09%; in the test on Escherichia coli, -2.6%.
The corresponding values for `Cc1cc(C)c(NC(=O)Cn2nc3c(SC4CCCCC4)nccn3c2=O)c(C)c1` are 12.7% and -1.77%.
For `Cc1cc(C)cc(Nc2nc(C)cc3nn(CC(=O)Nc4ccc(F)cc4F)c(=O)n23)c1` the same measures were 11.96% and -0.48%.
The corresponding values for `COc1cc(-c2nnc3c(=O)n(Cc4ccc(Cl)cc4)ccn23)cc(OC)c1OC` are 11.84% and -0.28%.
